The values below come from PubChem BioAssay (NCATS).

Test [1] is described as follows: Viability qHTS for spleen associated tyrosine kinase inhibitor (SYKi) naive MV4-11 cells (AID 1963823). Note: nearly all actives have a fitted effect of over 40% in size. The gist of the method:
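qHTS, SYK inhibitor-naive MV4-11; 500 cells/well; 72 hr compound exposure, 37 C; CellTiter-Glo added, 10 min RT; luminescence read.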

Test [2] in a line: Viability qHTS for spleen associated tyrosine kinase inhibitor (SYKi) drug resistant MV4-11 cells (AID 1963824). Note: nearly all actives have a fitted effect of over 35% in size. The method in brief: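 SYK-inhibitor-resistant MV4-11 AML cells were seeded at 500 per well onto compound and cultured 72 hours (37 °C, 5% CO2). CellTiter-Glo was then added, and after 10 min at room temperature, luminescence gave viability.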
For orientation: qHTS replaces the single test concentration by a dilution series.

A short description of test [3]: Cellular viability qHTS for adrenocortical cancer (ACC) cell line SW-13 (AID 1963989).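 For activity (max response): cells grown in serum-free medium with ITS supplement; % is set by controls: 0 for no effect and ±100 for the full control effect.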 Note: nearly all actives have a fitted effect of over 65% in size. Particulars: SW-13 ACC cells viability, CellTiter-Glo, 48 h; activity (max response): stronger effect = lower value. The gist of the method: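 Viability was read as CellTiter-Glo luminescence after 48 h compound treatment (up to 46 uM final) of SW-13 cells grown serum-free; titration curves were fit with a four-parameter logistic model to give IC50 and efficacy.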

Test [4] in a line: Cellular viability qHTS for adrenocortical cancer (ACC) cell line NCI-H295R (AID 1963990).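 For activity change, negative = viability loss: 0% = DMSO only wells and -100% = full killing with cytotoxic reference compound.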 Note: nearly all actives have a fitted effect of over 60% in size. The gist of the method:
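CellTiter-Glo ATP luminescence, read 48 h after compound addition, measured viability of NCI-H295R adrenocortical cells grown serum-free with ITS. Final concentrations spanned up to 46 uM. Data normalized to DMSO and doxorubicin, fitted for IC50 and maximal response.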

“And” between values parts separate entries of the source, which are not always exact repeats. Equal values may be shown once. Records with an inconclusive call do not appear. Where a structure was tested more than once in an assay, its records may differ in their call. The source made the active and inactive calls. Calls come from the whole dose curve; as a rule, active = well fitted curve in the direction sought with a large enough effect; inconclusive = small, poorly fitted or top-dose-only effect, or another doubt; inactive = no such curve, though single readings can be large; an effect the other way counts as inactive or inconclusive.
Potency is the fitted concentration of half-maximal effect.

Consider `CC(C(=O)O)c1ccc(C(=O)c2ccccc2)s1` (stereo not given), for which the Potency entry in test [1], in test [2] and in test [4] was “inactive” each time. The activity (max response) in test [3] is -5.09% (inactive).
On to `O=S(=O)(Nc1ccc(-c2cccnc2)c2cccnc12)c1cccc(C(F)(F)F)c1`, for which the Potency in test [1] was 6.61 µM (active); in test [2], 5.25 µM (active); in test [3], 4.47 µM (active); in test [4] it was 3.98 µM (active).
Consider `CCCCC(CC)CNC(=O)CC(C)OC(=O)CCC(=O)O` (stereo not given), for which the Potency result in test [1], in test [2] and in test [4] was “inactive” throughout. Moreover, the activity (max response) in test [3] is -6.84% (inactive).
As for `CCN1/C(=C/C(C)=O)Sc2ccc(OC)cc21`, the Potency in test [1] is 9.2 µM (active); in test [2], 8.2 µM (active). Besides, the activity (max response) in test [3] was 3.06% (inactive). The Potency result in test [4] was “inactive”.
On to `O=C1CC2(CCCC2)CC(=O)N1CCNCC1COc2ccccc2O1` (stereo not given), for which the Potency entry in test [1], in test [2] and in test [4] was “inactive” each time. For the same compound, in test [3], the activity (max response) is 6.61% (inactive).
Consider `Nc1ccc(C(=O)NCC(=O)O)cc1`, for which the Potency result in test [1], in test [2] and in test [4] was “inactive” each time. Also, the activity (max response) in test [3] was -9.96% (inactive).
On to `O=[N+]([O-])c1ccc(-c2nc(-c3ccc(F)cc3)c(-c3ccncc3)[nH]2)cc1`, for which the Potency in test [1] was 14.8 µM (active) and 5.17 µM (active); in test [2], “inactive and 9.34 µM (active) and 2.06 µM (active)”. The activity (max response) in test [3] is -1.63% (inactive). Moreover, in test [4], the Potency entry is “inactive”.
With `CC(=O)Oc1cc(C(C)C)c(OCCN(C)C)cc1C`, the Potency in test [1] is 0.0011 µM (active). The Potency result in test [2] and in test [4] was “inactive” in each case. For the same compound, in test [3], the activity (max response) was 12.6% (inactive).
In the case of `O=C(/C=C/c1ccc(/C=C/C(=O)Nc2ccc(C3=NCCN3)cc2)cc1)Nc1ccc(C2=NCCN2)cc1`, the viability (% of control) in test [1] was 73.8% [at 4.97 µM] (inactive). Also, in test [2], the viability, % of control was 91.6% [at 4.97 µM] (inactive). Also, the activity (max response) in test [3] was -13% (inactive). Further, the activity change, negative = viability loss in test [4] is -22% [at 3.81 µM] (inactive).
`C[C@]12CCC(=O)C=C1CC[C@@H]1[C@@H]2[C@@H](O)C[C@@]2(C)[C@H]1CC[C@]2(O)C(=O)COC(=O)CCC(=O)O`: the Potency entry in test [1], in test [2] and in test [4] was “inactive” each time. Further, the activity (max response) in test [3] is 3.9% (inactive).
As to `Cc1c(NC(=O)OCC2COCCN2)cn2ncnc(Nc3ccc4c(cnn4Cc4cccc(F)c4)c3)c12` (stereo not given), the Potency in test [1] is 4.61 µM (active) and 16.6 µM (active); in test [2], 5.8 µM (active) and 16.6 µM (active); in test [3], 22.4 µM (active); in test [4], 31.6 µM (active).
Take `CC(=O)OCC(=O)[C@@]12OC(C)(C)O[C@@H]1C[C@H]1[C@@H]3C[C@H](F)C4=CC(=O)C=C[C@]4(C)[C@@]3(F)[C@@H](O)C[C@@]12C`: the Potency entry in test [1] is “inactive and 93.4 nM (active)”. Moreover, the Potency entry in test [2] and in test [4] was “inactive” each time. In test [3], the activity (max response) was 10.5% (inactive) and 8.23% (inactive).
For `C#C[C@]1(O)CC[C@H]2[C@@H]3CCc4cc(O)ccc4[C@H]3CC[C@@]21C`, the Potency entry in test [1] is “inactive and 14.8 µM (active)”; in test [2] it was “inactive and 7.42 µM (active)”; in test [3] it was 7.94 µM (active); in test [4] it was 3.55 µM (active).
Regarding `Cn1c(NC[C@@H](N)Cc2ccccc2)nc(-c2ccncc2)c(-c2ccc3ccccc3c2)c1=O`, the Potency in test [1] is 7.42 µM (active); in test [2] it was 6.61 µM (active); in test [3], 28.2 µM (active); in test [4] it was 31.6 µM (active).
On the same counts, the results for `NC(=O)/C(=C/n1cnc(-c2cc(C(F)(F)F)cc(C(F)(F)F)c2)n1)c1cncnc1` are 0.132 µM (active), 0.235 µM (active), 3.98 µM (active) and 3.16 µM (active).
On to `CCCCCN(CCCOC)C(=O)C(CCC(=O)O)NC(=O)c1ccc(Cl)c(Cl)c1` (stereo not given), for which the Potency entry in test [1], in test [2] and in test [4] was “inactive” throughout. Besides, in test [3], the activity (max response) is 5.62% (inactive).
With `Cc1ccccc1N=Nc1ccc(N=Nc2c(O)ccc3ccccc23)c(C)c1`, the Potency entry in test [1], in test [2] and in test [4] was “inactive” throughout. The activity (max response) in test [3] was 15.2% (inactive).
Regarding `O=C(c1ccc(F)c(F)c1Nc1ccc(I)cc1F)N1CC(O)([C@@H]2CCCCN2)C1`, the Potency is 326 nM (active) and 235 nM (active) in test [1]; 231 nM (active) and 296 nM (active) in test [2]; 12.6 µM (active) in test [3]; 5.62 µM (active) in test [4].
As for `CC(C)Nc1cccnc1N1CCN(C(=O)c2cc3cc(NS(C)(=O)=O)ccc3[nH]2)CC1`, the Potency entry in test [1], in test [2] and in test [4] was “inactive” throughout. Besides, in test [3], the activity (max response) is -10.3% (inactive).
For `CC(=O)NC(Cc1ccccc1)C(=O)O` (stereo not given), the Potency result in test [1], in test [2] and in test [4] was “inactive” throughout. Moreover, the activity (max response) in test [3] was -3.3% (inactive).
Consider `O=C1CCCc2c(O)cccc21`, for which the Potency entry in test [1], in test [2] and in test [4] was “inactive” in each case. Besides, in test [3], the activity (max response) was -6.15% (inactive).
`NCC1CCC(C(=O)O)CC1` (stereo not given): the Potency entry in test [1], in test [2] and in test [4] was “inactive” throughout. Also, in test [3], the activity (max response) was 10.7% (inactive).
Regarding `CC1=C(C/C=C(\C)CCC[C@H](C)CCC[C@H](C)CCCC(C)C)C(=O)c2ccccc2C1=O`, the Potency result in test [1], in test [2] and in test [4] was “inactive” in each case. For the same compound, the activity (max response) in test [3] is 12.7% (inactive).
Regarding `CS(=O)(=O)N1CCC(NC(=O)c2[nH]ncc2NC(=O)c2c(Cl)cccc2Cl)CC1`, the Potency in test [1] was 0.934 µM (active); in test [2], 0.291 µM (active); in test [3], 3.98 µM (active); in test [4], 11.2 µM (active).
On the same counts, the results for `Cc1cc(-c2nc3cc(F)ccc3s2)ccc1NC(=O)[C@@H](N)CCCCN` are 2.31 µM (active), 2.59 µM (active), 25.1 µM (active) and 17.8 µM (active).
